Assay results published in PubChem BioAssay (Tox21).
Inconclusive results are not listed. Activity calls are given as the source filed them. Unless noted, the call rests on the fitted dose curve; in most records, active means well fitted curve in the direction sought with a large enough effect in the repeat runs; inconclusive means weak or mixed curves; inactive means no such curve, though single readings can be large; an effect the other way counts as inactive or inconclusive.

Assays:
[1] = target: Thyrotropin receptor (Homo sapiens) (UniProt P16473); assay: qHTS assay to identify small molecule agonists of the thyroid stimulating hormone receptor (TSHR) signaling pathway (AID 1224843; calls by dose curve; further: nearly all actives have a fitted effect of over 45% in size)
How it was run: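 Screening of the Tox21 10K collection used HEK293 cells engineered with TSHR at 800 cells per well. After a 30-min room-temperature compound exposure, HTRF cAMP reagents were added and fluorescence recorded 1 h later.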

[2] = qHTS assay to identify small molecule agonists of the hypoxia (HIF-1) signaling pathway - cell viability counter screen (AID 1224844; calls by dose curve; further: nearly all actives have a fitted effect of over 50% in size)
How it was run: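 Tox21 10K compounds were added to HRE-bla ME-180 cells (0.5% dialyzed FBS) and incubated 17 hrs at 37C; ATP-based CellTiter-Glo luminescence then reported cell viability in the same wells.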

[3] = qHTS assay to identify small molecule agonists of H2AX (AID 1224845; active means well fitted activation curve with a large enough effect in the signal ratio in the repeat runs, not every such curve was filed as active; the % refers to the signal ratio)
How it was run: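 Phospho-H2AX Ser139 measured by HTRF (ex 320 nm; em 665 and 620 nm) after 24 hr antibody incubation. Compounds, 15 concentrations, 0.76% DMSO, were applied to CHO-K1 cells for 3hr at 37C before lysis.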

[4] = qHTS assay to identify small molecule agonists of the hypoxia (HIF-1) signaling pathway (AID 1224846; active means well fitted activation curve with a large enough effect in the signal ratio in the repeat runs, not every such curve was filed as active; the % refers to the signal ratio)
How it was run: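 Steps: seed ME-180 HRE-bla cells (2,000/well, 0.5% dialyzed FBS); incubate 5 hrs at 37C; pin-transfer compounds or DMSO; incubate 17 hrs; add LiveBLAzer B/G substrate CCF4-AM; measure reporter activation by FRET.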

[5] = qHTS assay to identify small molecule agonists of H2AX - cell viability counter screen (AID 1224847; calls by dose curve;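 further: wild-type CHO-K1 cells; top concentration of the series differs between compounds; nearly all actives have a fitted effect of over 30% in size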)
How it was run: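 For this counter screen, overnight-attached CHO-K1 cells received test compounds (15 concentrations, 0.76% DMSO final); 3 hr later at 37C, CellTiter-Glo reagent was added and luminescence recorded after 30 min at room temperature.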

[6] = qHTS assay to identify small molecule antagonists of the estrogen related receptor (ERR) signaling pathway from Tox21 library (AID 1224848); further: nearly all actives have a fitted effect of over 50% in size
How it was run: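 Antagonist-mode screen of the Tox21 10K library in an NTP-provided ERR reporter cell line; 18 h compound exposure at 37 C, luminescence measured with ONE-Glo.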

[7] = qHTS assay to identify small molecule agonists of the estrogen related receptor (ERR) signaling pathway from Tox21 library (AID 1224849; calls by dose curve; further: nearly all actives have a fitted effect of over 15% in size); settings: ERR reporter cell line, ONE-Glo luciferase, 18 h; at 92.4 µM (top of the series) unless noted
How it was run: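 Agonist signal is luciferase luminescence from an ERR reporter cell line treated 18 h at 37 C with DMSO-dissolved compounds, read 30 min after ONE-Glo addition at room temperature.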

[8] = qHTS RealTime-Glo MT Cell Viability Assay in HepG2 cells - 24 hour (AID 1224867); further: nearly all actives have a fitted effect of over 50% in size
How it was run: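 Cells + NanoLuc/prosubstrate dispensed (600 cells/well) → 5 h at 37 C/5% CO2 → compounds in DMSO transferred → 40 h incubation at 37 C, luminescence read at 0, 8, 16, 24, 32, 40 h.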

[9] = A CellTox Green Cytotoxicity Assay to monitor cytotoxicity in HEK293 cells - 0 hour (AID 1224869); further: nearly all actives have a fitted effect of over 50% in size
How it was run: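 Cytotoxicity was tracked continuously in HEK293 cells by a DNA-binding dye excluded from viable cells. Compounds were transferred in DMSO 5 h after seeding; fluorescence was recorded at intervals up to 40 h.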

[10] = qHTS RealTime-Glo MT Cell Viability Assay in HEK293 cells - 32 hour (AID 1224868)
How it was run: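 Tox21 10K qHTS, HEK293, 600 cells/well, RealTime-Glo reagent co-dispensed with cells; 5 h preincubation, compound by pintool, 37 C, luminescence at 0–40 h.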
On the % scale 0 is the no-effect control and ±100 the full control effect.

Thyrotropin receptor (Homo sapiens), sequence (P16473 whole entry, looked up): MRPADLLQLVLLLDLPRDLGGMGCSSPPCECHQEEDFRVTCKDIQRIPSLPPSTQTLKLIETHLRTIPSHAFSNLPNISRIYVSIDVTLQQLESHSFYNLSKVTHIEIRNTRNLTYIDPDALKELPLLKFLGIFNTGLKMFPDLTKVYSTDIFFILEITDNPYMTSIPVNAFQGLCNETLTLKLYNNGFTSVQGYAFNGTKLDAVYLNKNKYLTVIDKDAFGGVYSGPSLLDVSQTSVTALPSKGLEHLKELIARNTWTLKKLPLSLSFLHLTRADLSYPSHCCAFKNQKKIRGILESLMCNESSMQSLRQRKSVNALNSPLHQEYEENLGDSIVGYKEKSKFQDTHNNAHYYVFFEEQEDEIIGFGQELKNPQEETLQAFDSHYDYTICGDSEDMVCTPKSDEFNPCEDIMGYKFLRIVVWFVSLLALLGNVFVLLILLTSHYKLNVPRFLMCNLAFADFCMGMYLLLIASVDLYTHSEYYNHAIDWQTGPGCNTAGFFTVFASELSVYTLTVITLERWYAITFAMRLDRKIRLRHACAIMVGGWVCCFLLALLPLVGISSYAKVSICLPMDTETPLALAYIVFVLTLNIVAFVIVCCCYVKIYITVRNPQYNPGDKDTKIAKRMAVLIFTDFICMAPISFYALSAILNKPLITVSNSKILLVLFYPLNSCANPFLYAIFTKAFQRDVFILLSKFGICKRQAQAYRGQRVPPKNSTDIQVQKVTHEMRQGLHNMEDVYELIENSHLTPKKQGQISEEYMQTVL

CCCCOCCOCCOCCCC
inactive: Potency [1] | Potency [2] | outcome [3] | outcome [4] | Potency [5] | Potency [6] | activity change, positive = activation [7] 0.577% | Potency [8] | Potency [9]

O=C1NC(=O)[C@@]2(CCOc3ccc(F)cc32)N1
inactive: Potency [1] | Potency [2] | outcome [3] | outcome [4] | Potency [5] | Potency [8] | Potency [9]

C=COCC1CCC(CO)CC1 (stereo not drawn)
inactive: Potency [1] | Potency [2] | outcome [3] | outcome [4] | Potency [6] | activity change, positive = activation [7] 2.36% | Potency [8] | Potency [10] | Potency [9]

CCCCC(CC)COC(=O)c1ccccc1O (stereo not drawn)
inactive: Potency [1] | Potency [2] | outcome [3] | outcome [4] | Potency [5] | Potency [6] | activity change, positive = activation [7] 5.6% [at 42.5 µM] | Potency [8] | Potency [9]

CC1(C)CO[C@@H](CC(=O)O)CN1
inactive: Potency [1] | Potency [2] | outcome [3] | outcome [4] | Potency [5] | Potency [6] | activity change, positive = activation [7] 0.501% [at 42.5 µM] | Potency [8] | Potency [9]

NC(=O)c1cn(Cc2c(F)cccc2F)nn1
inactive: Potency [1] | Potency [2] | outcome [3] | outcome [4] | Potency [5] | Potency [8] | Potency [10] | Potency [9]

Cc1ccc(=O)n(-c2ccccc2)c1
inactive: Potency [1] | Potency [2] | outcome [3] | Potency [5] | Potency [6] | activity change, positive = activation [7] -0.153% [at 42.5 µM] | Potency [8] | Potency [10] | Potency [9]

NS(=O)(=O)c1cc(C(=O)O)cc(N2CCCC2)c1Oc1ccccc1
inactive: Potency [1] | Potency [2] | outcome [3] | Potency [5] | Potency [6] | activity change, positive = activation [7] 0.186% [at 42.5 µM] | Potency [8] | Potency [10] | Potency [9]

O=C(O)CN(CCOCCOCCN(CC(=O)O)CC(=O)O)CC(=O)O
inactive: activation [1] -8.79% [at 0.349 µM] | activity change, negative = cytotoxicity [2] -1.26% [at 0.29 µM] | activation (H2AX phosphorylation) [3] -0.327% [at 0.582 µM] | activity change, negative = cytotoxicity [5] 3.97% [at 0.582 µM] | activity, negative = inhibition [6] 2.61% [at 0.349 µM] | activity change, positive = activation [7] 1.46% [at 0.349 µM] | activity change, negative = cytotoxicity [8] -0.276% [at 0.29 µM] | activity change, negative = cytotoxic [10] 6.99% [at 0.29 µM] | cytotoxicity [9] 0.267% [at 0.29 µM]

N[C@@H](C(=O)N[C@@H]1C(=O)N2C(C(=O)O)=C(Cl)CS[C@H]12)c1ccccc1
inactive: activation [1] -0.277% [at 8.39 µM] | activity change, negative = cytotoxicity [2] 1.81% [at 6.97 µM] | activation (H2AX phosphorylation) [3] 0.237% [at 14 µM] | activity change, negative = cytotoxicity [5] -0.534% [at 14 µM] | activity, negative = inhibition [6] 7.8% [at 8.39 µM] | activity change, positive = activation [7] 4.35% [at 8.39 µM] | activity change, negative = cytotoxicity [8] 0.732% [at 6.97 µM] | activity change, negative = cytotoxic [10] 8.14% [at 6.97 µM] | cytotoxicity [9] 2.09% [at 6.97 µM]

CCn1nc(C(=O)O)c(=O)c2cc3c(cc21)OCO3
inactive: Potency [1] | Potency [2] | outcome [3] | Potency [5] | Potency [6] | activity change, positive = activation [7] 7.18% [at 42.5 µM] | Potency [8] | Potency [10] | Potency [9]

CCC(=O)OC(C)c1ccccc1 (stereo not drawn)
inactive: Potency [1] | Potency [2] | outcome [3] | outcome [4] | Potency [6] | activity change, positive = activation [7] 0.422% | Potency [8] | Potency [9]

CC(C)(O)C(=O)c1ccccc1
inactive: Potency [1] | Potency [2] | outcome [3] | outcome [4] | Potency [6] | activity change, positive = activation [7] 0.982% | Potency [8] | Potency [10] | Potency [9]

O=C1CCCCCCCCCCCN1
inactive: Potency [1] | Potency [2] | outcome [3] | outcome [4] | Potency [8] | Potency [10] | Potency [9]

Brc1c(NC2=NCCN2)ccc2nccnc12
inactive: Potency [1] | Potency [2] | outcome [3] | Potency [5] | Potency [6] | activity change, positive = activation [7] 3.51% [at 42.5 µM] | Potency [8] | Potency [10] | Potency [9]

CC(=O)OCC(CCn1cnc2cnc(N)nc21)COC(C)=O
inactive: Potency [1] | Potency [2] | outcome [3] | outcome [4] | Potency [8] | Potency [10] | Potency [9]

CC(C)c1cc2c(cc1S(=O)(=O)O)[C@@]1(C)CCC[C@@](C)(C(=O)O)[C@@H]1CC2
inactive: Potency [1] | Potency [2] | outcome [3] | outcome [4] | Potency [6] | activity change, positive = activation [7] 5.5% [at 42.5 µM] | Potency [8] | Potency [9]

O=C(c1ccccc1)C1CCCCC1
inactive: Potency [1] | Potency [2] | outcome [3] | outcome [4] | Potency [6] | activity change, positive = activation [7] 3.6% | Potency [8] | Potency [9]

CCCCC/C=C\CCC=O
inactive: Potency [1] | Potency [2] | outcome [3] | outcome [4] | Potency [8] | Potency [10] | Potency [9]

CCOC(=O)CC(C)=O
inactive: Potency [1] | Potency [2] | outcome [3] | outcome [4] | Potency [8] | Potency [10] | Potency [9]

CC(C)(C)c1nnc(NS(=O)(=O)c2ccccc2)s1
inactive: Potency [1] | Potency [2] | outcome [3] | outcome [4] | activity change, positive = activation [7] -14.8% [at 42.5 µM] | Potency [8] | Potency [10] | Potency [9]

CCOC(=O)[C@H](CCc1ccccc1)N[C@@H](C)C(=O)N1[C@H](C(=O)O)C[C@@H]2CCC[C@@H]21
inactive: Potency [1] | Potency [2] | outcome [3] | Potency [5] | Potency [6] | activity change, positive = activation [7] 3.92% [at 42.5 µM] | Potency [8] | Potency [10] | Potency [9]
